Source: the supplement of paper PMC6555819

Legend:
Assay in all cases: PBM binding z-score (relative to random genomic background probes); higher = stronger binding; sequences stand for … in GC…GCGATTGACAGCGTAGAATGAAGG
[1] = system: FXR:RXRa (NR concentration 270 nM, RXRa partner concentration 90 nM)
In short: (§1)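 Binding z-scores take random background probes as their reference. They come from custom Agilent 4×180K protein-binding microarrays incubated 1 h with ligand-free nuclear receptor dimers, with antibodies against each partner (one per run) detecting binding. Scanned fluorescence was regression-normalized.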

[2] = system: LXRa:RXRa (NR concentration 270 nM, RXRa partner concentration 90 nM)
In short: as §1

[3] = system: LXRa homodimer (NR concentration 270 nM)
In short: as §1

[4] = system: LXRb:RXRa (NR concentration 270 nM, RXRa partner concentration 90 nM)
In short: as §1

[5] = system: LXRb homodimer (NR concentration 270 nM)
In short: as §1

[6] = system: PPARa:RXRa (NR concentration 270 nM, RXRa partner concentration 90 nM)
In short: as §1

[7] = system: PPARg:RXRa (NR concentration 180 nM, RXRa partner concentration 90 nM)
In short: as §1

[8] = system: PPARg:RXRa 270nM:90nM, anti-RXR (NR concentration 270 nM, RXRa partner concentration 90 nM)
In short: as §1

[9] = system: PPARg:RXRa 30nM:10nM, anti-RXR (NR concentration 30 nM, RXRa partner concentration 10 nM)
In short: as §1

[10] = system: PPARg:RXRa 90nM:30nM, anti-RXR (NR concentration 90 nM, RXRa partner concentration 30 nM)
In short: as §1

[11] = system: PPARg:RXRa DBDmut IVT, anti-RXR (DBD mutation: RXRa K156A/R161A, NR concentration 270 nM, RXRa partner concentration 90 nM)
In short: as §1

[12] = system: PPARg:RXRa IVT, anti-PPARg (NR concentration 270 nM, RXRa partner concentration 90 nM)
In short: as §1

[13] = system: PPARg DBDmut:RXRa IVT, anti-PPARg (DBD mutation: PPARg1 K132A/R137A, NR concentration 270 nM, RXRa partner concentration 90 nM)
In short: as §1

[14] = system: PPARg DBDmut IVT, anti-PPARg (DBD mutation: PPARg1 K132A/R137A, NR concentration 270 nM)
In short: as §1

[15] = system: PPARg homodimer (NR concentration 180 nM)
In short: as §1

[16] = system: PXR:RXRa (NR concentration 270 nM, RXRa partner concentration 90 nM)
In short: as §1

[17] = system: PXR homodimer (NR concentration 270 nM)
In short: as §1

[18] = system: RARa:RXR (NR concentration 270 nM, RXRa partner concentration 90 nM)
In short: as §1

[19] = system: RARa homodimer (NR concentration 270 nM)
In short: as §1

[20] = system: RARb:RXRa (NR concentration 270 nM, RXRa partner concentration 90 nM)
In short: as §1

Sequence	PBM binding z-score [1]	PBM binding z-score [2]	PBM binding z-score [3]	PBM binding z-score [4]	PBM binding z-score [5]	PBM binding z-score [6]	PBM binding z-score [7]	PBM binding z-score [8]	PBM binding z-score [9]	PBM binding z-score [10]	PBM binding z-score [11]	PBM binding z-score [12]	PBM binding z-score [13]	PBM binding z-score [14]	PBM binding z-score [15]	PBM binding z-score [16]	PBM binding z-score [17]	PBM binding z-score [18]	PBM binding z-score [19]	PBM binding z-score [20]
CCCTACGGGTCACGAGGTTATAGCACGACGAGCG	6.43	4.68	0.337	4.01	-0.522	5.71	6.58	6.23	2.52	4.88	2.05	4.19	0.401	0.144	2.51	4.57	0.609	5.9	1.28	4.36
CCTACTGGGCCAAAAGGGTCATTGATGCCGATAA	2.19	2.17	0.372	2.58	-0.642	3.78	3.54	4.35	1.7	3.87	4.13	3.9	-0.517	-1.13	2.18	3.16	0.631	3.57	-0.0364	2.74
ACAGACAGGTGACTGAAGGTAACTCAGCTGGACG	0.0674	0.59	-0.72	-0.364	-1.02	0.299	0.781	0.364	-0.0254	0.262	0.539	0.434	0.745	-0.576	-0.875	-0.321	-0.503	0.0913	-0.597	0.563
CCTATTAGTTGACCATAAGGGAAACCGAAGCTCG	0.0135	0.118	0.818	0.349	0.904	0.126	0.419	0.639	0.332	0.381	0.672	0.217	0.925	1.02	2.22	0.326	0.761	0.517	2.53	0.497
CGAACTAGGTCAAGGAGAGTGAATCTCCGCACGC	2.98	1.99	-0.412	1.17	-0.521	4.25	7.01	6.29	3.34	5.99	8.29	7.9	1.48	0.243	0.896	0.744	-0.41	1.44	-0.0147	3.74
ATATGTTGGTTACATCCGGGTCATTCAGGCTATG	1.39	1.84	0.976	2.03	1.13	2.43	1.07	1.17	0.492	0.873	1.41	2.24	1.25	1.54	1.46	2.51	1.42	2.55	1.23	1.62
TCATATAGGTAAATGCTCGGTGAAAGTCCGATCT	1.09	0.864	0.318	0.922	-0.121	1.33	0.611	2.36	3.97	3.11	4.09	1.97	0.975	0.65	0.847	0.631	0.54	0.843	0.605	0.474
CGTCCAAGGTCAGGGTCAGTGAAAGAGACTCGAA	6.11	3.93	-0.0372	3.66	0.128	5.11	4.59	4.52	1.28	2.98	2.17	3.09	0.335	-0.416	2.66	3.7	0.71	4.22	1.34	5.2
CAGCCTCGGTCAGGGCCAGTATAGGAGGAACGTT	-0.344	-0.223	-0.491	-0.601	-1.46	-0.701	-0.243	-1.13	-1.22	-1.45	-0.887	-0.552	-1.14	-2.31	-0.745	-0.881	-0.661	-0.746	-0.656	2.01
TCATATAGGTAAATGCGAGGTGAAAGTCCGATCT	1.14	1.58	0.216	0.944	-0.00137	2.07	1.06	2.53	4.02	3.07	4.13	3.06	1.27	1.1	1.14	1.1	0.0797	1.67	1.15	0.77
CATACAGGGTCAGCTTGGCCAGAGTAGGGACGGC	4.12	2.73	-0.212	1.86	0.138	4.1	2.78	2.88	0.385	1.57	1.04	2.5	0.91	0.462	1.09	2.01	-0.3	2.93	0.544	3.99
CAAACTTGGTCACGAAAGGTCAAAGTCGAATGAC	5.56	6.11	5.72	5.74	2.04	5.22	4.84	5.24	2.75	4.59	2.71	4.16	0.428	0.593	4.33	6.21	1.66	6.77	3.25	4.68
AGTCAAAGTTCACTAGGTAAAGTAAGATTCAGCT	5.11	4.89	2.94	2.95	0.968	4.53	7.12	6.14	3.45	5.45	1.8	4.56	0.983	1.74	2.43	3.9	2.63	3.07	1.41	4.74
ATACCAAGGTGATGGTGAGGTCGTTGATACTAAC	0.921	0.64	0.268	1.09	-0.372	1.56	0.532	0.222	0.0287	0.21	0.223	1.12	0.793	0.597	1.2	2.71	1.55	1.47	0.462	1.17
CCAGACAGGTGAGAAGGTAACTCTGCCTCGATTA	0.00014	0.0948	-0.229	0.114	-0.103	0.793	0.466	0.906	-0.293	0.346	1.34	0.644	-0.0545	-0.239	0.832	0.051	0.394	0.441	-0.197	0.638
